# Screening data: PubChem BioAssay, several laboratories
# Sampled rows, rich in hits. Any-hit rate of the full collection: about 5%.
# AHR activator: AHR activators, primary screen, cell-based, luminescence, luciferase reporter, human; Aryl hydrocarbon receptor (Homo sapiens), P35869; AHR-responsive luciferase reporter cells; activation, % at 5 µM; hit rate 2.5% among 320,000; AID 2796, 2010; in the data active = activation above about 47%;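 also: 0% = vehicle wells and 100% = reference agonist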
# SENP8 block-1: SENP8 protease inhibitors, primary screen, biochemical, luminescence | Sentrin-specific protease 8 (Homo sapiens), Q96LD8 | purified SENP8, Z-RLRGG-aminoluciferin cleavage | inhibition, % at 10 µM | hit rate 1.2% among 330,000 | AID 2540, 2010; in the data active = inhibition above about 50%
# Target sequence (Q96LD8 whole entry, looked up): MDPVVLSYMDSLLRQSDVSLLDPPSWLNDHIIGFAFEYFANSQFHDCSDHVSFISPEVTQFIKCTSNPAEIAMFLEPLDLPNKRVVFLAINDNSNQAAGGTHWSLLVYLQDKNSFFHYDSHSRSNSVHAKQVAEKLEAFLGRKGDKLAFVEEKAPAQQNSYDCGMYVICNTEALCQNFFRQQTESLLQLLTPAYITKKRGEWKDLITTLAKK
# EBI2 block: EBI2 receptor antagonists, beta-arrestin recruitment, primary screen, cell-based, luminescence, 7a,25-OHC stimulation, uHTS | G-protein coupled receptor 183 (Homo sapiens), P32249 | 7a,25-OHC stimulated | inhibition, % at 5 µM | hit rate 0.81% among 360,000 | AID 651636, 2012; in the data active = inhibition above about 38%;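 also: enzyme fragment complementation signal reports receptor beta-arrestin coupling in cells; 0% = agonist plus DMSO wells and 100% = wells without agonist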
# Target sequence (P32249 whole entry, looked up, the tested form may be a part): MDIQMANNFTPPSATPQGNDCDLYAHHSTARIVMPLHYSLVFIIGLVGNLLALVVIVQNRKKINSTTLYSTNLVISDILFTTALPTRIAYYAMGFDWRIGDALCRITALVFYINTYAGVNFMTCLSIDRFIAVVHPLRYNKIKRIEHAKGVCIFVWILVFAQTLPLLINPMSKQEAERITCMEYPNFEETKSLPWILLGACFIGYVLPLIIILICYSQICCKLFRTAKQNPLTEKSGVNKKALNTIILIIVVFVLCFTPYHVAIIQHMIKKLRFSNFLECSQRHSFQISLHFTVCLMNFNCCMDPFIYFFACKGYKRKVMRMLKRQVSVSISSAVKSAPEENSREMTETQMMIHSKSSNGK
# SENP6 block: SENP6 protease inhibitors, primary screen, biochemical, luminescence, uHTS | inhibition, % at 10 µM | Sentrin-specific protease 6 (Homo sapiens), Q9GZR1 | Recombinant SENP6 catalytic domain, aminoluciferin luminescence | hit rate 1.8% among 330,000;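 active = inhibition above about 50% at the single tested dose, limit read from the data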;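 also: plate controls were DMSO wells with enzyme for no effect and DMSO wells lacking enzyme for full effect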
# SENP8 block-2: human SENP8 protease inhibitors, primary screen, biochemical, fluorescence, Nedd8 protein substrate, uHTS | hit rate 0.64% among 360,000 | recombinant SENP8 | Sentrin-specific protease 8 (Homo sapiens), Q96LD8 | inhibition, % at 20 µM; in the data active = inhibition mostly above about 40%, no sharp cut-off; inactive = mostly below about 27%
# SENP7 block: SENP7 protease inhibitors, primary screen, biochemical, luminescence, uHTS; Sentrin-specific protease 7 (Homo sapiens), Q9BQF6; recombinant SENP7, Z-RLRGG-aminoluciferin luminescence, 40 min; inhibition, % at 5 µM; hit rate 1.5% among 330,000; AID 434973, 2010;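 active = inhibition above about 50% at the single test dose, limit read from the data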;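 also: plate controls were DMSO with enzyme for no effect and no enzyme buffer wells for full effect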
# Numbers without * were called inactive; . = not tested or not shown.
SMILES,AHR activator,SENP8 block-1,EBI2 block,SENP6 block,SENP8 block-2,SENP7 block
COc1cccc2sc(NC(=O)c3ccc(Br)s3)nc12,71*,-7,14,22,-319,14
COC(=O)N1[C@H](C)C=C[C@]1(Cc1ccccc1)C(=O)NCCCNc1ncc(C(F)(F)F)cc1Cl,6,-9,0,-16,16,-11
O=C(Nc1nncs1)c1ccc2c(c1)OCO2,65*,-5,3,-16,2,8
CC(C)n1cc(/C=N/NC(=O)COc2cccc3cccnc23)c2ccccc21,45,-12,5,-13,10,-8
CCOc1ccccc1NC(=O)c1ccc(OCC)c([N+](=O)[O-])c1,1,-5,-2,-3,15,-1
Cc1ccc(-n2c(SCC(=O)OC(C)C)nnc2-c2ccccn2)cc1,0,2,4,-2,35,2
c1cncc(CSc2ccc(-c3ccc4c(c3)OCO4)nn2)c1,95*,-10,6,-25,-1,-12
COc1cccc(-n2cc3c(=O)n(C)c(=O)n(C)c3c2)c1,59*,-11,-4,-26,-172,-16
COC(=O)c1ccc(Cn2nnc3ccccc32)cc1,-1,-6,5,-6,6,-6
O=C1CN(c2nc(-c3ccccc3)c3ccccc3n2)c2ccccc2N1,61*,-4,2,-1,-13,-4
O=C1C(Cl)=C(NCCCN2CCOCC2)C(=O)c2ccccc21,.,.,-27,.,64*,.
CCCCNc1c(-c2ccc(-c3ccc(C(C)=O)cc3)c(OC)c2)nc2cnccn12,18,-2,49*,-7,-488,-4
COc1ccc(-c2nc3ccc(C)cn3c2Cc2cccc(Cl)c2)cc1OC,.,.,32,.,-347,.
Oc1ccc(-c2csc(-c3c[nH]c4ccccc34)n2)c(O)c1,61*,0,1,18,14,5
C[C@H]1CN([C@@H](C)CO)C(=O)CCCn2cc(nn2)CO[C@@H]1CN(C)S(=O)(=O)c1ccc(Oc2ccccc2)nc1,.,.,-4,.,-17,.
COc1ccc(Br)cc1C(=O)Nc1cccc(C)c1,50*,-6,-2,-24,3,6
O=C(Nc1cc(Cl)ccc1N1CCOCC1)c1cccnc1Cl,70*,8,-6,-10,6,6
O=C(Nc1ccccc1Br)c1cc[n+]([O-])cc1,0,0,-8,-8,6,-6
CN1C[C@H](C(=O)N[C@]2(C)O[C@@]3(O)[C@@H]4CCCN4C(=O)[C@H](Cc4ccccc4)N3C2=O)CC2c3cccc4[nH]cc(c34)C[C@H]21 (stereo partly specified),0,-2,-1,19,-150,6
O=C(O)CN1C(=O)C2C3CCC(C3)C2C1=O (stereo unspecified),.,.,-13,.,15,.
O=C1c2ccccc2S(=O)(=O)N1CC1CC(c2ccccc2)=NO1 (stereo unspecified),4,-7,-1,1,20,1
NNc1ccc(Cl)nn1,69*,0,4,9,23,-2
O=C(Nc1ccc(F)cc1)c1ccccc1,1,8,-8,5,6,4
O=C(COC(=O)C1=NN(c2ccccc2)C(=O)CC1)NCc1ccccc1Cl,1,-3,1,-15,-5,4
Clc1ccc(Cn2ccc(-c3ccc4c(c3)OCO4)n2)cc1Cl,51*,1,4,-8,3,-1
SMILES,AHR activator,SENP8 block-1,EBI2 block,SENP6 block,SENP8 block-2,SENP7 block
Nc1c(C(=O)N2CCOCC2)sc2nc3c(cc12)CCCC3,49*,8,-8,-16,-329,-1
O=C(NCc1nc(-c2ccc(C(F)(F)F)cc2)no1)Nc1ccc(OC(F)(F)F)cc1,0,-9,4,-10,1,-4
Cc1ccc(NC(=O)c2ccccc2N2C(=O)C3C4C=CC(C5CC45)C3C2=O)cc1C (stereo unspecified),5,-3,4,4,6,-2
CCOc1ccc(-c2nc(N)ncc2-c2ccccc2)c(O)c1,9,-3,39,-2,21,2
CCOc1cc(C(=S)N2CCOCC2)ccc1OS(=O)(=O)c1ccc(C)cc1,2,-5,-4,-5,18,4
C=CCOn1c(=O)c(-c2cc3ccccc3o2)[n+]([O-])c2ccccc21,64*,0,5,15,-243,-3
COc1cccc2[nH]c3c(N4CC(C)CC(C)C4)ncnc3c12 (stereo unspecified),.,-2,.,-8,.,-3
Cc1cc(S(=O)(=O)NC2CC(C)(C)NC(C)(C)C2)c(Cl)cc1Cl,2,5,-5,1,11,8
O=C(Nc1cccc(O)c1)c1cnn2cccnc12,50*,-19,-13,15,4,-4
CC(=O)N1CCC(C(=O)c2ccc(Cl)cc2)CC1,-4,4,1,6,22,5
C=CCN1C=C/C(=C\C=C(C#N)C#N)c2ccccc21,53*,11,26,-5,26,9
O=C(NCCO)c1ccc2nc(-c3ccco3)c(-c3ccco3)nc2c1,5,37,-13,56*,-192,23
Cc1ccc2c(c1)-c1c(ssc1=S)C(C)(C)N2C(=O)CSc1nncn1C,1,5,13,15,43*,-2
Cc1cc(C)n2ncc(S(=O)(=O)c3ccccc3)c2n1,2,4,1,9,-183,12
N/N=C/C(=N\Nc1ccc(Cl)cc1)C(=O)c1ccncc1,39,4,36,-16,30,12
O=c1[nH]c(CN2CCOCC2)nc2ccccc12,-1,4,7,-1,7,0
O=C(COc1ccccc1)N1CCN(C(=O)COc2ccccc2)CC1,-1,3,15,-19,7,-10
O=C(/C=C/c1ccccc1)NCCOc1ccccc1,1,-3,10,-5,27,-3
CCC(C)NC(=O)c1cc2c(=O)n3cccc(C)c3nc2s1 (stereo unspecified),65*,-7,2,-18,-275,-4
C/C(=N/NS(=O)(=O)c1ccccc1)c1ccc(Cl)cc1,53*,-2,-10,-10,18,1
CN(C)/C=C/C1=CC(=O)CC(C)(C)C1,-1,-1,2,-4,3,4
